Source: PubChem BioAssay (several laboratories)
FadD28 FP inh = blocks FadD28 binding to the bisubstrate probe; fluorescence polarization; inhibition, % at 12.5 µM; 0.22% of 360,000 active; AID 588549; in the data active = inhibition above about 8.5%, passing the limit was not always enough; inconclusive = no clear call, values can overlap the other calls
FBA Mtb inh = inhibits M. tuberculosis FBA enzyme; P9WQA3; purified M. tuberculosis FBA, fluorescence read-out; inhibition, % at 1 µM; 2.3% of 360,000 active;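 note: 0% = vehicle and 100% = reference inhibitor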
Target sequence (P9WQA3 whole entry, looked up): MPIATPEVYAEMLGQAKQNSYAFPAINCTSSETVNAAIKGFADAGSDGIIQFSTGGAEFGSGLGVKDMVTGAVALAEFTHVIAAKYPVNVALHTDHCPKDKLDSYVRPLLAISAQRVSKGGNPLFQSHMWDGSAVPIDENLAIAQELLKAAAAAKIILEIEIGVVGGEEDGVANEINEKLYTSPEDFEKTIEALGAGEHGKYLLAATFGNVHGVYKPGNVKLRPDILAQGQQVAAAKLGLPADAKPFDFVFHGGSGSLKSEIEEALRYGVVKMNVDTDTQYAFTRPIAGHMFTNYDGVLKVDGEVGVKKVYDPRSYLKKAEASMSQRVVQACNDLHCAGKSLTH
Mtb betalactam = beta-lactam sensitization of Mtb H37Rv | M. tuberculosis H37Rv growth with meropenem, percent inhibition | 0.27% of 330,000 active | inhibition, % at 25 µM; call rule not given here;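 note: growth measured after seven days incubation then overnight dye step; 0% = bacteria only wells and 100% = bacteria with antibiotic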
UGM FP inh = blocks M. tuberculosis UGM enzyme; P9WIQ1; purified UGM, fluorescence polarization probe displacement; inhibition, % at 10 µM; 0.06% of 320,000 active; AID 504406; in the data active = inhibition above about 10%, passing the limit was not always enough; inconclusive = no clear call, values can overlap the other calls
Rv3671c protease = Rv3671c (M. tuberculosis) protease inhibition; P9WHR9; 0.048% of 320,000 active; inhibition, % at 5.96 µM; in the data active = inhibition above about 38%;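 note: extracellular domain of Rv3671c used as enzyme; 0% = enzyme with DMSO and 100% = no enzyme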
GDH-TPI counter-1 = inhibits GDH-TPI coupling enzymes, artifact for Mtb FBA screen; GDH-TPI coupled enzyme counterscreen, NADH absorbance; inhibition, % at 4.8 µM; 1.2% of 360,000 active; in the data active = inhibition above about 30%;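 note: 0% = DMSO wells and 100% = wells lacking the enzyme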
Mtb FBA inh conf = confirmation of M. tuberculosis fructose-bisphosphate aldolase inhibitors; shares compounds with FBA Mtb inh; 78% of 5,600 active; inhibition, % at 1 µM; purified M. tuberculosis FBA, fluorescence read-out;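 note: 0% = vehicle wells and 100% = reference inhibitor wells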
GDH-TPI counter-2 = GDH-TPI inhibition counter-screen for FBA inhibitors. shares compounds with FBA Mtb inh. GDH-TPI coupled enzyme counterscreen, fluorescence. inhibition, % at 1 µM. 81% of 5,600 active. AID 652141; in the data active = inhibition above about 10%
GDH-TPI dose = counter-screen for M. tuberculosis FBA inhibitors: GDH-TPI dose response. 79% of 170 active. AID 652145. IC50, µM. GDH-TPI coupled enzyme assay, fluorescence, artifact counterscreen. shares compounds with FBA Mtb inh; call rule not given here
Numbers without * were called inactive. Shown are actives, neighbours in structure and some others; about 3.7% of the full set was active somewhere. Cut-off read from the data, not from the text of the source, unless noted: active = inhibition above about 27%; inactive = the rest.

For O=C(NCc1ccco1)c1cc(-c2cccs2)nc2ccccc12 the results were FadD28 FP inh -6.6, FBA Mtb inh 79.2*, Mtb betalactam 1.8, UGM FP inh 1.9, Rv3671c protease -20.8, GDH-TPI counter-1 17.3, Mtb FBA inh conf 9.3 and GDH-TPI counter-2 -4.5.
CCn1c(SCc2ccccc2Cl)nc2nc3c(cc2c1=O)CCCC3 was read as FadD28 FP inh -3.3, FBA Mtb inh 28.0*, GDH-TPI counter-1 3.0, Mtb FBA inh conf 85.2* and GDH-TPI counter-2 61.5*.
`COc1ccc(-c2cc3nc(-c4ccccc4)cc(N4CCN(C(=O)c5ccsc5)CC4)n3n2)cc1` gave FadD28 FP inh -2.2, FBA Mtb inh 3.2 and GDH-TPI counter-1 -2.8.
`Cc1ccc(S(=O)(=O)c2c(N)n(CCC(C)C)c3nc4ccccc4nc23)cc1` gave FadD28 FP inh 1.0, FBA Mtb inh 45.6*, Mtb betalactam -0.4, UGM FP inh -0.2, Rv3671c protease -48.8, GDH-TPI counter-1 4.4, Mtb FBA inh conf 107.3* and GDH-TPI counter-2 80.3*.
`COc1ccc(CNCc2ccc(OC)c3ccccc23)cc1` gave FadD28 FP inh 1.6, FBA Mtb inh 56.9*, Mtb betalactam 5.8, UGM FP inh 1.9, Rv3671c protease 0.0, GDH-TPI counter-1 -2.1, Mtb FBA inh conf 11.4, GDH-TPI counter-2 -5.2 and GDH-TPI dose >10.
`Cc1ccc(-c2cc(C(=O)NCc3ccccn3)c3ccccc3n2)cc1` gave FadD28 FP inh -0.8, FBA Mtb inh 28.0*, Mtb betalactam -3.8, UGM FP inh 2.7, Rv3671c protease -13.3, GDH-TPI counter-1 20.4, Mtb FBA inh conf 122.9* and GDH-TPI counter-2 115.8*.
`CCOC(=O)Cn1cc(Cn2c3ccccc3c(=O)n2C(C)C)nn1` gave FadD28 FP inh 1.0, FBA Mtb inh 68.6*, Mtb FBA inh conf 7.7 and GDH-TPI counter-2 1.2.
Screening COc1ccc2cc(C(N)=O)c(=Nc3ccccc3)oc2c1 returned FadD28 FP inh 1.0, FBA Mtb inh 35.6*, Mtb betalactam -2.7, UGM FP inh 0.1, Rv3671c protease -20.1, GDH-TPI counter-1 13.2, Mtb FBA inh conf 10.3, GDH-TPI counter-2 -5.4 and GDH-TPI dose >10.
`O=c1c2ccccc2nc2ccccn12` gave FadD28 FP inh -0.8, FBA Mtb inh 109.3*, Mtb betalactam -5.2, UGM FP inh 1.6, Rv3671c protease 7.5, GDH-TPI counter-1 0.6, Mtb FBA inh conf 163.0* and GDH-TPI counter-2 150.5*.
For CCN1c2ccccc2-c2nc3ccccc3n2C1c1ccccn1 (stereo unspecified) the results were FadD28 FP inh -2.6, FBA Mtb inh 50.8*, Mtb betalactam 45.3, UGM FP inh -2.5, Rv3671c protease 0.1, GDH-TPI counter-1 6.0, Mtb FBA inh conf active and GDH-TPI counter-2 active.
`CCC(C)C(N)C1=NC(C(=O)N[C@@H](CC(C)C)C(=O)N[C@H](CCC(=O)[O-])C(=O)N[C@H](C(=O)N[C@H]2CCCCNC(=O)[C@H](CC(N)=O)NC(=O)[C@@H](CC(=O)[O-])NC(=O)[C@H](Cc3cnc[nH]3)NC(=O)[C@@H](Cc3ccccc3)NC(=O)[C@H]([C@@H](C)CC)NC(=O)[C@@H](CCCN)NC2=O)[C@@H](C)CC)CS1.[Zn+2]` (stereo partly specified) gave FadD28 FP inh -4.9, FBA Mtb inh -1.4 and GDH-TPI counter-1 -16.1.
Screening COc1ccc(C2Nc3ccccc3C(=O)N2NS(C)(=O)=O)c(OC)c1 (stereo unspecified) returned FadD28 FP inh -3.3, FBA Mtb inh 27.7*, Mtb betalactam -1.5, UGM FP inh 1.4, Rv3671c protease 1.1, GDH-TPI counter-1 4.3, Mtb FBA inh conf 12.3 and GDH-TPI counter-2 1.1.
For O=C(O)C1C=CCC(C(=O)O)C1 (stereo unspecified) the results were FadD28 FP inh -3.2, FBA Mtb inh 0.5 and GDH-TPI counter-1 3.5.
For NC(=S)NN=C1CCSCC1 the results were FadD28 FP inh -2.0, FBA Mtb inh 2.5 and GDH-TPI counter-1 13.8.
Screening O=C(NCc1cccnc1)c1cnn2ccccc12 returned FadD28 FP inh -2.7, FBA Mtb inh 30.1*, Mtb betalactam -3.7, UGM FP inh 0.0, Rv3671c protease -3.3, GDH-TPI counter-1 6.2, Mtb FBA inh conf 192.5* and GDH-TPI counter-2 140.4*.
